Screening data: PubChem, several laboratories
This is a sample that favours compounds with a hit; in the whole collection about 27% have one here.
CYP2C9 act: CYP2C9 (human) activation; AID 1024; P11712; recombinant CYP2C9, luciferin-H conversion, luminescence; hits give high values; factor 1 = untreated enzyme, 0 = blocked; hit rate 1.4% among 96,000; activation factor at 5 µM;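 active = activation factor of 2 or more for CYP2C9 at a 5 µM dose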
Cav32 inh: inhibitors of human Cav3.2 T-type calcium channel | O95180 | Cav3.2-expressing cells, Fluo-4 calcium fluorescence FDSS; hits give low values | B-score at 10 µM | hit rate 4% among 100,000;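 active = single-dose well whose peak fluorescence ratio is a statistical outlier from its plate by either plate-standardised score or position-corrected B-score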
CYP2C19 act: activators of human cytochrome P450 2C19; recombinant CYP2C19, luciferin-H EGE luminescence; hits give high values; 0 = fully inhibited enzyme, 1 = untreated enzyme; activation factor at 5 µM; 96,000 tested, under 10 active;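 active = activation factor of at least 2 at 5 µM in the primary screen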
Target sequence (P33261 whole entry, looked up): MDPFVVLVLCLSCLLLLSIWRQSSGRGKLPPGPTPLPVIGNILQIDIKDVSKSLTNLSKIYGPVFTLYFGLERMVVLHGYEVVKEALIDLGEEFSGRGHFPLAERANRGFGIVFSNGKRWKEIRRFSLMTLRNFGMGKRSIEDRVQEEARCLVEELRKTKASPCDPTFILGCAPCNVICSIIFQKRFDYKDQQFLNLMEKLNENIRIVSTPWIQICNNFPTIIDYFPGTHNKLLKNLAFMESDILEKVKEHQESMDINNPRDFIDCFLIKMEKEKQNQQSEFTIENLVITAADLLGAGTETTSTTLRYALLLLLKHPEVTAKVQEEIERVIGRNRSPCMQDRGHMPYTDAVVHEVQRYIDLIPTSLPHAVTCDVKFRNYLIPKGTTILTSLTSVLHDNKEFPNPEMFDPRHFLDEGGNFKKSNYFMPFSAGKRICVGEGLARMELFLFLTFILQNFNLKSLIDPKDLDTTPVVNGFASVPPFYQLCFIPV
CYP2C19 inh: blocks human cytochrome P450 2C19 | CYP2C19 Supersomes, luciferin-H EGE luminescence, 30 min | P33261 | inhibition, % at 5 µM | hit rate 21% among 96,000;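 active = CYP2C19 inhibition above a set limit at 5 µM in the primary screen, cut at about 50% in these data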
CYP2C9 inh: human CYP2C9 inhibition; CYP2C9 Supersomes, luciferin-H conversion, luminescence; inhibition, % at 5 µM; P11712; hit rate 20% among 96,000; AID 777;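 active = blocking of liver enzyme CYP2C9 beyond about 50% at 5 µM, limit read from the data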
Large screens that a line does not name were inactive.

COc1ccc(N(CC(=O)NC2CCCC2)C(=O)Cn2nnc(-c3ccc(C)cc3)n2)cc1OC	none
CCN1CCN(C(=O)c2cn(CCOC)c(=O)c3c2c2ccccc2n3C)CC1	none
O=C(OCC#CCSc1nnc(-c2ccccc2)o1)c1cccs1	none
COc1ccc(CN2CCn3ncc(C(=O)Nc4cccc(C)c4)c3C2=O)cc1	Cav32 inh -5.5
CCOC(=O)C1CCCN(C/C(O)=C(\C#N)c2nc(-c3ccccc3)cs2)C1 (stereo not drawn)	none
CCNC(=O)N1c2ccc(OCC)cc2C(C)=CC1(C)C	CYP2C19 inh 67, CYP2C9 inh 50
CCOC(=O)c1c(NC(=O)C(C)N2CCN(C(=O)c3ccco3)CC2)sc2c1CCCC2 (stereo not drawn)	CYP2C19 inh 77, CYP2C9 inh 100 (no result: Cav32 inh)
CN(CCOC(=O)c1ccc2c(c1)OCCO2)Cc1ccccc1	CYP2C19 inh 54.2, CYP2C9 inh 62.4
COc1ccccc1CN1C(=O)CN(C2CCCCCC2)C(=O)C1c1ccc(F)cc1 (stereo not drawn)	CYP2C19 inh 57
CCCC(C)NC(=O)c1cc(Cl)ccc1OC (stereo not drawn)	CYP2C9 act 3.5
O=S1(=O)N=C(Oc2ccccc2)c2ccccc21	none
CCOc1ccc(C(=O)c2cc([N+](=O)[O-])ccc2Cl)cc1	CYP2C9 inh 75.9
O=C(/C=C/Nc1cccc(F)c1)c1ccco1	none
Oc1ccc(Cl)cc1-c1cc(-c2ccccc2)n[nH]1	CYP2C19 inh 51
COC(=O)c1cc(S(=O)(=O)n2nc(C)c(Br)c2C)c(Cl)cc1Cl	CYP2C19 inh 73
CC(CC(=O)N1CCc2ccccc21)c1ccccc1 (stereo not drawn)	CYP2C19 inh 93.6 (no result: Cav32 inh)
Cc1sc2ncnc(N3CCCCC3)c2c1C	none
CCOC(=O)Cc1c(C)nc2c(-c3ccc(Cl)cc3)c(C)[nH]n2c1=O	CYP2C19 inh 56 (no result: Cav32 inh)
Cc1ccc(C(=O)NCc2ccc3c(c2)OCO3)cc1S(=O)(=O)N1CCCCC1	Cav32 inh -7.4, CYP2C19 inh 51, CYP2C9 inh 81
CCn1c(SCC(=O)Nc2cccc(NC(=O)c3ccco3)c2)nnc1-c1cccs1	CYP2C19 inh 56, CYP2C9 inh 65
CC(C)c1ccc(CNc2ccc(N3CCOCC3)cc2)cc1	CYP2C19 inh 95
CCOC(=O)c1ccc(NC(=O)COc2ccc(S(=O)(=O)NC(C)CC)cc2)cc1 (stereo not drawn)	none
Cc1nn(-c2ccccc2)c(C)c1/C=N/NC(=O)c1cc(C23CC4CC(CC(C4)C2)C3)[nH]n1	CYP2C9 inh 53
COc1cccc(-c2nnc(SCC(=O)Nc3ccc(OC)c(OC)c3)n2N)c1	none
CN(C)S(=O)(=O)N1CCc2ccccc2C1	CYP2C9 act 2.4, CYP2C19 inh 66
O=C(CN1CCC(C(=O)c2ccc(Cl)cc2)CC1)Nc1ccc2c(c1)OCCO2	CYP2C9 inh 58.0
CCN(Cc1ccccc1)C(c1ccc(C(F)(F)F)cc1)c1nnnn1C(C)(C)C (stereo not drawn)	Cav32 inh -4.4 (no result: CYP2C9 act, CYP2C19 act, CYP2C19 inh, CYP2C9 inh)
CC(=O)C1=C(O)C(=O)N(Cc2ccco2)C1c1ccccc1 (stereo not drawn)	none
CC(CN1CCCCC1)OC(=O)C(C)(c1ccccc1)c1ccccc1 (stereo not drawn)	CYP2C19 inh 54.4, CYP2C9 inh 67.5
O=C(CCC(=O)N(CC(=O)NC1CCCC1)Cc1ccc2c(c1)OCO2)Nc1ccccn1	CYP2C9 inh 89
Cc1cccc(NC(=O)CSc2nnc(CSc3nc(C)cc(C)n3)n2Cc2ccco2)c1	none
COCCCNC(=O)c1cn(CC(C)C)c(=O)c2c1c1ccccc1n2C	none
Cc1nn(-c2ccccn2)c2c1C(c1ccccn1)C1=C(CCCC1=O)N2 (stereo not drawn)	none
CCOC(=O)c1[nH]c2cc(OC)c(OC)cc2c1NC(=O)CN1CCN(c2ccc(OC)cc2)C(C)C1 (stereo not drawn)	Cav32 inh -5.4
Cc1cc(NC(=O)COc2ccccc2)n(-c2ccccc2)n1	none
O=C(NCc1ccco1)c1ccc(S(=O)(=O)c2cccc(S(=O)(=O)N3CCOCC3)c2)cc1	CYP2C19 inh 50.6
NC(=O)COC(=O)c1cc(S(=O)(=O)N2CCOCC2)ccc1N1CCCCC1	none
COc1cccc(/C=N/NC(=O)c2c(-c3ccccc3)noc2C)c1	CYP2C19 inh 50, CYP2C9 inh 67
CCOC(=O)c1c(C)[nH]c(C(=O)CN2C(=O)NC(C)(c3ccc(C)cc3)C2=O)c1C (stereo not drawn)	CYP2C19 inh 83, CYP2C9 inh 75
Cc1ccc(C2NC(=O)NC3=C2CCc2ccccc23)cc1 (stereo not drawn)	CYP2C19 inh 95
c1ccc(COc2cccc(CN3CCN(c4ccccn4)CC3)c2)cc1	CYP2C9 inh 70
CC(=O)c1sc(NC(=O)c2c(F)cccc2F)nc1C	none
CCc1ccc(N2CC(C(=O)NCc3ccco3)CC2=O)cc1 (stereo not drawn)	none (no result: CYP2C9 act, CYP2C19 act, CYP2C19 inh, CYP2C9 inh)
COc1ccc2ccccc2c1C(O)c1nccn1C (stereo not drawn)	Cav32 inh -5.6
Cc1cccc(N2CCN(C(=O)c3ccc(N4CCCC4=O)cc3)CC2C)c1 (stereo not drawn)	CYP2C19 inh 56
O=C(CSc1nnc(-c2ccccc2O)o1)Oc1ccc(OCc2ccccc2)cc1	none
CCOC(=O)CNC(=O)CSc1nc(N(C)C)nc(N2CCOCC2)n1	CYP2C19 inh 83.5
CC(C)(C)OC(=O)N1CCC2(CC1)Oc1ccc(F)cc1C(=O)C21CC(c2ccc(Cl)cc2)=NO1 (stereo not drawn)	none (no result: CYP2C9 act, CYP2C19 act, CYP2C19 inh, CYP2C9 inh)
O=C(c1ccc(CS(=O)(=O)c2c(Cl)cccc2Cl)o1)N1CCN(c2ccccn2)CC1	CYP2C19 inh 93
Cc1nnc(SCC(=O)N2CC(=O)Nc3ccccc32)n1C	none
CCc1ccc(NC(=O)Cn2c(=O)n(CCCC(=O)NCc3ccco3)c(=O)c3ccccc32)cc1	none
CCOC(=O)c1ccc(NC(=O)CSc2nc(NC(=O)c3ccccc3)c3c(C)c(C)oc3n2)cc1	CYP2C19 inh 59.7, CYP2C9 inh 75.8
CC(Oc1ccc(NC(=O)c2ccco2)cc1)C(=O)N1c2ccccc2CC1C (stereo not drawn)	CYP2C9 inh 51
COC(=O)c1ccc(NC(=O)CN(c2ccc(C)cc2)S(=O)(=O)c2c(C)nn(C)c2C)cc1	none
C=CCn1c(SCC(=O)NCc2cccs2)nnc1C1CCCCC1	none
COC(=O)c1scc(C)c1NC(=O)C1CCCCC1	none
O=c1oc(-c2ccccc2NS(=O)(=O)c2ccccc2)nc2ccccc12	none
CC(C)C[C@@H]1NC(=O)[C@H](C(C)C)NC(=O)c2cc([N+](=O)[O-])cc(I)c2OCC[C@@H](C(N)=O)NC1=O	none (no result: CYP2C9 act, CYP2C19 act, CYP2C19 inh, CYP2C9 inh)
O=C1CCCC2=C1C1(CCCCC1)N=C(Nc1nc3ccccc3s1)N2	none
COc1ccc(C(=O)N2CCCC2)cc1S(=O)(=O)N1CCC(C)CC1	none
